Data on ten targets can be found in the supplement of paper PMC12819154, “High-throughput peptide-centric local stability assay extends protein–ligand identification to membrane proteins, tissues and bacteria” (Nature Structural & Molecular Biology, 2025).
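Also: lysate desalted by size exclusion to strip endogenous ATP, peptide intensities built from DIA-NN precursor signals, and peptides missing any value discarded before comparison.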

Chain of UniProt P76346 (P76346 whole entry): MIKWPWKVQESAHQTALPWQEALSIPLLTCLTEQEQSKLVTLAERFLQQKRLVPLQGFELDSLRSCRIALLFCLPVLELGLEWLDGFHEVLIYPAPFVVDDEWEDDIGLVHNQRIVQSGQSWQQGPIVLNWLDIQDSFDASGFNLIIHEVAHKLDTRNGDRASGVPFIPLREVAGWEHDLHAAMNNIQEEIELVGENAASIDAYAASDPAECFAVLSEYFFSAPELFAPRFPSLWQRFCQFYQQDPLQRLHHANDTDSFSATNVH
Chain of UniProt P32125 (P32125 whole entry): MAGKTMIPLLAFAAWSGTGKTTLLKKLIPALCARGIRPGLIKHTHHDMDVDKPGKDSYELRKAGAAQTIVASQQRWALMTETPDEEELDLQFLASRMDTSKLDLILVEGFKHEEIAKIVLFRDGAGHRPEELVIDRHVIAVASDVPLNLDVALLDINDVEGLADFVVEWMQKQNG
Chain of UniProt P19323 (P19323 whole entry): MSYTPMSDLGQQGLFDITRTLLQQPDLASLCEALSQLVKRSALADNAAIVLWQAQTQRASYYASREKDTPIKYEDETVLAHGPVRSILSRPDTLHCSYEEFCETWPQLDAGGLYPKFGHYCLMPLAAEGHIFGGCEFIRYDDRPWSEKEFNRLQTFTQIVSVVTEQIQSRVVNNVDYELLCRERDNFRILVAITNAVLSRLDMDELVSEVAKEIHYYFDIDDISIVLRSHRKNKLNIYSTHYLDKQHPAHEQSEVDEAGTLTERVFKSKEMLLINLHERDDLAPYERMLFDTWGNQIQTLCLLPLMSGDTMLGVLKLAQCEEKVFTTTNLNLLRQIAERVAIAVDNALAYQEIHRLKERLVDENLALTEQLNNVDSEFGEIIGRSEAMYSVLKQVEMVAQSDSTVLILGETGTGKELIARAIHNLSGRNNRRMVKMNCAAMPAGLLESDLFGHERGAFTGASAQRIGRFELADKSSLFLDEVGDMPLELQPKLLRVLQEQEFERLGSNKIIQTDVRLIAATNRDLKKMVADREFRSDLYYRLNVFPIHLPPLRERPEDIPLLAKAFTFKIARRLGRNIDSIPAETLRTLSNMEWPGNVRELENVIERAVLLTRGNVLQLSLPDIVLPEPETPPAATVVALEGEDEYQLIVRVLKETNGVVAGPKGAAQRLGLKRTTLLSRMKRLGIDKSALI
Chain of UniProt P39364 (P39364 whole entry): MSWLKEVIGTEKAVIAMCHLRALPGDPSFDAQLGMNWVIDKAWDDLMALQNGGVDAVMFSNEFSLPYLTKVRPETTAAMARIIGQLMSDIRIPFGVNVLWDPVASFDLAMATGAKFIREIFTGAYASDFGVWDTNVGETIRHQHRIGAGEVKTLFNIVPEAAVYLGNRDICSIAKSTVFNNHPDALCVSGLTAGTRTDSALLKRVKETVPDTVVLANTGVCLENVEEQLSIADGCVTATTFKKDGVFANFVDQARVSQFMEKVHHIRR
Chain of UniProt P39400 (P39400 whole entry): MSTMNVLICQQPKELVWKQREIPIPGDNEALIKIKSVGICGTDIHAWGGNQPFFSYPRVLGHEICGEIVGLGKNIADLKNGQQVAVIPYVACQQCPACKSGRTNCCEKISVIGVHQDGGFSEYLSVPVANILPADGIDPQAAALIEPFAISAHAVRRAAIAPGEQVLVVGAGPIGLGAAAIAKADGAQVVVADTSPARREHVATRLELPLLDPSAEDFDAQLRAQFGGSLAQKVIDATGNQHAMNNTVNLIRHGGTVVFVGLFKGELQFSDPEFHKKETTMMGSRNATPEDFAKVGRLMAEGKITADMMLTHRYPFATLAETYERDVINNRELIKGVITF
Chain of UniProt P30855 (P30855 whole entry): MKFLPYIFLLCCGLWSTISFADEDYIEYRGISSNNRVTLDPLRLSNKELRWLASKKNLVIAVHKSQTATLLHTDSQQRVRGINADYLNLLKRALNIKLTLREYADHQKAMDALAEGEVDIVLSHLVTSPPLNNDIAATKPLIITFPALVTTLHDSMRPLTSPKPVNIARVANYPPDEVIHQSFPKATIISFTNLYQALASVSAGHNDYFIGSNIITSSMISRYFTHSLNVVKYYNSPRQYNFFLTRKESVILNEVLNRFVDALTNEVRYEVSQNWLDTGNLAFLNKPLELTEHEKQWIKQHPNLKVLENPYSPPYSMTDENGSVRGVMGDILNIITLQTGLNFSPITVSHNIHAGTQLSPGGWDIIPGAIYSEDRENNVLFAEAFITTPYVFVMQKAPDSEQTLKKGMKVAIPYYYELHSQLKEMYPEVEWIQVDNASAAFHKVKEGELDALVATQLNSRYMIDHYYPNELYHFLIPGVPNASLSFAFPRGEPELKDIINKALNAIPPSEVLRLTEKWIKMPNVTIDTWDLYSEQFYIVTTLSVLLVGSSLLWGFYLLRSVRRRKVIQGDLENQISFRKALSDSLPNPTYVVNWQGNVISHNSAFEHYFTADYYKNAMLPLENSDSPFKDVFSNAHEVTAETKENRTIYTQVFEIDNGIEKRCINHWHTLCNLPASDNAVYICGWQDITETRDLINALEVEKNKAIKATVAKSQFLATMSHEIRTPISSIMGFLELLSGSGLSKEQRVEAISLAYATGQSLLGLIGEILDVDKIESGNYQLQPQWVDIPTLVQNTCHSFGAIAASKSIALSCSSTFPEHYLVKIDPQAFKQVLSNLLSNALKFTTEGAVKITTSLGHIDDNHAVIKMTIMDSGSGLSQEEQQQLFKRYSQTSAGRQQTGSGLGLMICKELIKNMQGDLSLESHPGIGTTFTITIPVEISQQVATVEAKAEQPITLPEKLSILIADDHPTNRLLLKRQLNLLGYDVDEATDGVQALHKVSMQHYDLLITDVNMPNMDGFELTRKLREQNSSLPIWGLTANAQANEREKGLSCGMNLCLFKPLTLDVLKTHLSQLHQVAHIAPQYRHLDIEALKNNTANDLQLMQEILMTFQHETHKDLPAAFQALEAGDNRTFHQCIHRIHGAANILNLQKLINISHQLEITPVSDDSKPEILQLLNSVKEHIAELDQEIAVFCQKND
Chain of UniProt P25740 (P25740 whole entry): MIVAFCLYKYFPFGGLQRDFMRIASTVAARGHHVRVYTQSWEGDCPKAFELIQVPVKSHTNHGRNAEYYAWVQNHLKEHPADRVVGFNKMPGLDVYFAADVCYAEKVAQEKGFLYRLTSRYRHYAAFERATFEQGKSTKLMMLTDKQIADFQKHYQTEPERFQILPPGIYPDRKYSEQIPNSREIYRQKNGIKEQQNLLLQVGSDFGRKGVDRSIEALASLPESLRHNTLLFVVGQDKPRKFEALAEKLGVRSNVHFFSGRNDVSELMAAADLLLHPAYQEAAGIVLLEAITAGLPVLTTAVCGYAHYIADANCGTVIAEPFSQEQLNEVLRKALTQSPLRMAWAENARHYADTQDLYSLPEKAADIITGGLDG
Chain of UniProt P23857 (P23857 whole entry): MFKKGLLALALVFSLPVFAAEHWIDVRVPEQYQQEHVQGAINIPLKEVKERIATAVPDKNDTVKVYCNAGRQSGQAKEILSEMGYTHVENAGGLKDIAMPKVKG
Chain of UniProt P04425 (P04425 whole entry): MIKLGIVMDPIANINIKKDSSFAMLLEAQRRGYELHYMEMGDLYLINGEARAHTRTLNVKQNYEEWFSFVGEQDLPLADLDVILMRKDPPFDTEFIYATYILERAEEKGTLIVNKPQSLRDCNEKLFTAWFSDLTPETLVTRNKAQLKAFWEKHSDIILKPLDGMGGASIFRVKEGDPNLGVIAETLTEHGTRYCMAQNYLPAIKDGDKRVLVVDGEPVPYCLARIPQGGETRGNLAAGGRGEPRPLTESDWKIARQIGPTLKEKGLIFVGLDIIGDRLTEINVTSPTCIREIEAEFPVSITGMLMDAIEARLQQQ
Chain of UniProt P77272 (P77272 whole entry): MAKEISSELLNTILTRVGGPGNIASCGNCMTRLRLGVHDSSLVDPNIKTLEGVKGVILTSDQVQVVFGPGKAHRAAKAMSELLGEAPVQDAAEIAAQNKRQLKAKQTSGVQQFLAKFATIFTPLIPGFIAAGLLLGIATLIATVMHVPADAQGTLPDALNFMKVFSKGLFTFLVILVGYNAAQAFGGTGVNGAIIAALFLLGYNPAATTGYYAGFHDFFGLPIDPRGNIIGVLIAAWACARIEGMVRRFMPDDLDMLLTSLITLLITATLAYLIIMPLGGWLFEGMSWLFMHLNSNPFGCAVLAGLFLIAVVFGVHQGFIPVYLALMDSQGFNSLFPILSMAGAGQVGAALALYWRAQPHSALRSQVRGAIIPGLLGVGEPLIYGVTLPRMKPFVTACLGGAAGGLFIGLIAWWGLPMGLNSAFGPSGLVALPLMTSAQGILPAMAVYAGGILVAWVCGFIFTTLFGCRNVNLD

Compound in this assay: Nc1ncnc2c1ncn2[C@@H]1O[C@H](COP(=O)(O)OP(=O)(O)OP(=O)(O)O)[C@@H](O)[C@H]1O [adenosine 5'-triphosphate]
As to the kind of experiment: log2 fold change of tryptic peptide abundance, ligand vs vehicle (limited proteolysis) (log2 ratio); higher = more trypsin-susceptible (destabilized). As to conditions: ligand concentration: 5 mM; sample: E. coli desalted lysate; replicate design: treated before aliquoting. Here is the method: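 HT-PELSA: desalted E. coli K-12 BW25113 lysate (with 12 mM MgCl2) incubated with 5 mM ATP (pH 7) or water for 30 min at 25 C, then a 4 min trypsin pulse at 22 C. Peptides were quantified by DIA-MS (4 replicates). Value is the peptide log2 fold change (treated/control); negative = stabilized. Scale: negative = ligand-stabilized region.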
Take “UniProt P39364 (peptide sequence: IIGQLMSDIR, peptide start residue: 82)”: the log2 fold change is -0.915.
In the case of “UniProt P23857 (peptide sequence: ERIATAVPDKNDTVK, peptide start residue: 50)” it was 0.323; in that of “UniProt P19323 (peptide sequence: ELENVIER, peptide start residue: 600)”, -0.833; in that of “UniProt P39400 (peptide sequence: VLGHEICGEIVGLGK, peptide start residue: 59)”, -1.26.
Take “UniProt P32125 (peptide sequence: AGAAQTIVASQQR, peptide start residue: 63)”: the log2 fold change was -0.686.
As to “UniProt P77272 (peptide sequence: LRLGVHDSSLVDPNIK, peptide start residue: 33)”, the log2 fold change turned out to be 0.714.
“UniProt P04425 (peptide sequence: GTLIVNKPQSLR, peptide start residue: 109)”: the log2 fold change was -1.9.
In the case of “UniProt P76346 (peptide sequence: LHHANDTDSFSATNVH, peptide start residue: 250)” it was 0.288; in that of “UniProt P30855 (peptide sequence: YSQTSAGR, peptide start residue: 888)”, 0.38; in that of “UniProt P25740 (peptide sequence: HYAAFER, peptide start residue: 123)”, -0.355.
